Results reported in PubChem BioAssay AID1159580 (chemical genetic matrix, 2015).
Several values for one entry are separate records, joined by “and”; a condition that tells them apart may be missing. Identical values can stand only once. The whole screen tested about 5,500 compounds, of which about 2,000 (36%) were called active. Another 18% or so got no clear call; they are omitted. No stated cut-off is given here; in the data, active means normalized growth mostly below about 0.91 (no sharp cut-off); inconclusive means no clear call, values can overlap the other calls; inactive means mostly above about 0.92. The list shows a part of the results.

Experiment: chemical genetic growth profiling, strain panel (AID 1159580);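 further: tested at 20 µM; growth read once vehicle control cultures reached saturation at 30 °C; 1 = growth at the plate median or of vehicle wells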
Conditions: S. cerevisiae deletion strains, growth OD

Measured: normalized growth

COc1cc(OC)c2c(=O)c(O)c(-c3ccc(OC)c(OC)c3)oc2c1
inactive: locus YBR021W, strain FUR4, stronger effect = lower value 0.922 | locus YBR171W, strain sec66, stronger effect = lower value 0.942 | locus YCL011C, strain gbp2, stronger effect = lower value 0.916 | locus YCL016C, strain dcc1, stronger effect = lower value 0.934 | locus YCL069W, strain vba3, stronger effect = lower value 0.973 | locus YCR088W, strain abp1, stronger effect = lower value 0.958 | locus YDL005C, strain med2, stronger effect = lower value 0.982 | locus YDL040C, strain nat1, stronger effect = lower value 0.978 | locus YDL185W, strain tfp1, stronger effect = lower value 0.94 | locus YDR001C, strain nth1, stronger effect = lower value 0.964 | locus YDR137W, strain rgp1, stronger effect = lower value 0.904 | locus YDR159W, strain sac3, stronger effect = lower value 0.992 | locus YDR195W, strain ref2 0.984 | locus YDR392W, strain spt3, stronger effect = lower value 0.943 | locus YEL037C, strain rad23, stronger effect = lower value 0.926 | locus YEL061C, strain CIN8 (second series), stronger effect = lower value 0.98 | locus YER016W, strain bim1, stronger effect = lower value 0.942 | locus YER110C, stronger effect = lower value 1.02 | locus YER155C, strain BEM2 (second series), stronger effect = lower value 0.936 | locus YGL078C, strain dbp3, stronger effect = lower value 0.978 | locus YGL167C, strain pmr1, stronger effect = lower value 0.938 | locus YGL227W, strain vid30, stronger effect = lower value 0.986 | locus YGL240W, strain doc1, stronger effect = lower value 0.993 | locus YGR252W, strain gcn5, stronger effect = lower value 0.85 | locus YHR013C, strain ard1, stronger effect = lower value 0.868 | locus YHR030C, strain SLT2, stronger effect = lower value 0.971 | locus YHR079C, strain IRE1, stronger effect = lower value 0.996 | locus YJL092W, strain hpr5, stronger effect = lower value 0.959 | locus YJL115W, strain asf1, stronger effect = lower value 0.973 | locus YJL129C, strain trk1, stronger effect = lower value 1.01 | locus YJL154C, strain vps35, stronger effect = lower value 0.968 | locus YJL166W, strain qcr8, stronger effect = lower value 0.934 | locus YJR066W, strain TOR1, stronger effect = lower value 0.943
0.264 (active) and 0.97 (inactive): locus YJL095W, strain BCK1, stronger effect = lower value
active: locus YAL021C, strain ccr4, stronger effect = lower value 0.741 | locus YAL026C, strain drs2, stronger effect = lower value 0.852 | locus YAL030W, strain snc1, stronger effect = lower value 0.904 | locus YBL061C, strain skt5, stronger effect = lower value 0.901 | locus YBR009C, strain hhf1, stronger effect = lower value 0.903 | locus YBR023C, strain chs3, stronger effect = lower value 0.827 | locus YBR229C, strain ROT2, stronger effect = lower value 0.648 | locus YBR231C, strain swc5, stronger effect = lower value 0.77 | locus YBR279W, strain paf1, stronger effect = lower value 0.913 | locus YCL029C, strain bik1, stronger effect = lower value 0.768 | locus YDL035C, strain GPR1, stronger effect = lower value 0.31 | locus YDL074C, strain BRE1, stronger effect = lower value 0.402 | locus YDL101C, strain DUN1, stronger effect = lower value 0.396 | locus YDL134C, strain PPH21, stronger effect = lower value 0.369 | locus YDL192W, strain arf1, stronger effect = lower value 0.719 | locus YDR069C, strain doa4, stronger effect = lower value 0.496 | locus YDR101C, strain arx1, stronger effect = lower value 0.811 | locus YDR162C, strain NBP2, stronger effect = lower value 0.132 | locus YDR297W, strain sur2, stronger effect = lower value 0.841 | locus YDR318W, strain mcm21, stronger effect = lower value 0.788 | locus YDR334W, strain swr1, stronger effect = lower value 0.856 | locus YDR335W, strain msn5, stronger effect = lower value 0.878 | locus YDR388W, stronger effect = lower value 0.844 | locus YDR502C, strain sam2, stronger effect = lower value 0.667 | locus YEL003W, strain gim4, stronger effect = lower value 0.876 | locus YER015W, strain faa2, stronger effect = lower value 0.82 | locus YER111C, strain swi4, stronger effect = lower value 0.835 | locus YER155C, strain BEM2, stronger effect = lower value 0.664 | locus YER167W, strain BCK2, stronger effect = lower value 0.631 | locus YFR010W, strain ubp6, stronger effect = lower value 0.852 | locus YGL173C, strain kem1, stronger effect = lower value 0.78 | locus YGL248W, strain PDE1, stronger effect = lower value 0.46 | locus YGL253W, strain hxk2, stronger effect = lower value 0.889 | locus YGR078C, strain PAC10, stronger effect = lower value 0.591 | locus YGR135W, strain pre9, stronger effect = lower value 0.689 | locus YHR027C, strain rpn1, stronger effect = lower value 0.695 | locus YHR079C, strain IRE1 (second series), stronger effect = lower value 0.77 | locus YHR094C, strain hxt1, stronger effect = lower value 0.864 | locus YHR129C, strain ARP1, stronger effect = lower value 0.589 | locus YHR142W, strain chs7, stronger effect = lower value 0.82 | locus YHR200W, strain rpn10, stronger effect = lower value 0.784 | locus YIL066C, strain RNR3, stronger effect = lower value 0.46 | locus YIL073C, strain SPO22, stronger effect = lower value 0.163 | locus YIL125W, strain kgd1, stronger effect = lower value 0.916 | locus YIR030C, strain dcg1, stronger effect = lower value 0.873 | locus YJL095W, strain BCK1 (second series), stronger effect = lower value 0.921 | locus YJL134W, strain LCB3, stronger effect = lower value 0.608 | locus YJL164C, strain tpk1, stronger effect = lower value 0.758 | locus YJL168C, strain set2, stronger effect = lower value 0.929 | locus YJL187C, strain SWE1 (second series), stronger effect = lower value 0.17 | locus YJR043C, strain POL32, stronger effect = lower value 0.238
